# Reference: PubChem BioAssay (EPA / NIEHS)
# Inconclusive results are not listed. The source made the active and inactive calls. The calls were made as follows, unless noted: active = hit-call score of the fitted dose curve at least 0.9, where 1 is the maximum; inactive = score below 0.9.
# What was measured:
# [1] = tested on: Brachyury (BRA) Protein Expression, Deisenroth Lab, TBXT (gene 6862); test: CCTE_Deisenroth_DEVTOX-GLR_legacy_Bra: (Legacy) CCTE's DevTox GLR-Endo Assay Evaluation of Brachyury (BRA) Protein Expression, Deisenroth Lab (AID 2284329)
# How it was run: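 RUES2-GLR human pluripotent cells differentiated 48 h with two 24-h-interval chemical exposures (1 nM - 200 uM, 10 points); fixed, nuclear-stained, imaged. Bra+ cell percentage (intensity 5x BMAD above pluripotent control median) fitted relative to 0.2% DMSO.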
# [2] = CCTE_Deisenroth_DEVTOX-GLR_legacy_CellCount: (Legacy) Viability Assessment in CCTE's DevTox GLR-Endo Assay, Deisenroth Lab (AID 2284331); conditions: actives raise or lower the signal
# How it was run: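 RUES2-GLR human pluripotent cells were seeded 24 h, then differentiated 48 h with two compound doses at 24 h intervals (10-point, 1 nM - 200 uM). Fixed nuclei were imaged and counted; bidirectional fitting versus 0.2% DMSO.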
# [3] = tested on: SRY-box transcription factor 17 (SOX17) Protein Expression, Deisenroth Lab, SOX17 (gene 64321); test: CCTE_Deisenroth_DEVTOX-GLR_legacy_Sox17: (Legacy) CCTE's DevTox GLR-Endo Assay Evaluation of SRY-box transcription factor 17 (SOX17) Protein Expression, Deisenroth Lab (AID 2284341); conditions: actives raise or lower the signal
# How it was run: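 Percent SOX17-positive cells, scored by high-content imaging as mean intensity exceeding pluripotent-control median by 5x BMAD, divided by cell count. Human RUES2-GLR endoderm differentiation, 48 h, two exposures 24 h apart, 1 nM–200 uM; DMSO-referenced bidirectional fitting.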
# [4] = tested on: SRY-box transcription factor 2 (SOX2) Protein Expression, Deisenroth Lab, SOX2 (gene 6657); test: CCTE_Deisenroth_DEVTOX-GLR_legacy_Sox2: (Legacy) CCTE's DevTox GLR-Endo Assay Evaluation of SRY-box transcription factor 2 (SOX2) Protein Expression, Deisenroth Lab (AID 2284346)
# How it was run: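 RUES2-GLR human pluripotent cells seeded 24 h, then differentiated 48 h in defined media with two chemical doses 24 h apart (10-point, 1 nM–200 uM). Fixed, nuclear-stained, imaged; % Sox2+ cells (>5x BMAD over endoderm control median), DMSO-subtracted, fitted upward.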
# [5] = tested on: SRY-box transcription factor 17 (SOX17) Protein Expression, Deisenroth Lab, SOX17 (gene 64321); test: CCTE_Deisenroth_DEVTOX-GLR_Endo_SOX17: CCTE's DevTox GLR-Endo Assay Evaluation of SRY-box transcription factor 17 (SOX17) Protein Expression, Deisenroth Lab (AID 2284413)
# How it was run: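 Endpoint: % change in SOX17+ fraction (SOX17+ cells / cell count) vs 0.2% DMSO solvent control. RUES2-GLR reporter cells, 48 h endoderm differentiation, two doses at 24 h intervals, high-content fluorescence imaging, 5 fields/well.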
# [6] = tested on: Brachyury (BRA) Protein Expression, TBXT (gene 6862); test: CCTE_Deisenroth_DEVTOX-GLR_Endo_BRA: CCTE's DevTox GLR-Endo Assay Evaluation of Brachyury (BRA) Protein Expression, Deisenroth Lab (AID 2284417)
# How it was run: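 Endpoint is the fraction of BRA reporter-positive cells over total nuclei, corrected by subtracting the 0.2% DMSO value. Chemicals (1 nM - 200 uM, 10 points) were dosed twice during 48 h differentiation of RUES2-GLR cells, read by imaging.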
# [7] = CCTE_Deisenroth_DEVTOX-GLR_Endo_CellCount: Viability Assessment in CCTE's DevTox GLR-Endo Assay, Deisenroth Lab (AID 2284420)
# How it was run: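 RUES2-GLR pluripotent cells seeded 24 h, then differentiated 48 h in defined media with two chemical exposures 24 h apart. Nuclei counted by high-content imaging; 10-point 1 nM–200 uM series; percent change versus 0.2% DMSO.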
# [8] = tested on: SRY-box transcription factor 17 (SOX17) Protein Expression, Deisenroth Lab, SOX17 (gene 64321); test: CCTE_Deisenroth_DEVTOX-GLR_Pluri_SOX17: CCTE's DevTox GLR-Pluri Assay Evaluation of SRY-box transcription factor 17 (SOX17) Protein Expression, Deisenroth Lab (AID 2284427; active = hit-call score of the fitted dose curve at least 0.9, where 1 is the maximum)
# How it was run: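 RUES2-GLR pluripotent cells were induced toward endoderm over 48 h and received two compound doses 24 h apart, in a 10-point series from 1 nM to 200 uM. The percentage of SOX17+ cells among total cells was measured by high-content imaging and reported minus the 0.2% DMSO control.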
# [9] = tested on: SRY-box transcription factor 2 (SOX2) Protein Expression, Deisenroth Lab, SOX2 (gene 6657); test: CCTE_Deisenroth_DEVTOX-GLR_Pluri_SOX2: CCTE's DevTox GLR-Pluri Assay Evaluation of SRY-box transcription factor 2 (SOX2) Protein Expression, Deisenroth Lab (AID 2284428)
# How it was run: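 RUES2-GLR human pluripotent cells, two exposures 24 h apart over 48 h differentiation; 10-point series 1 nM - 200 uM. High-content imaging gives SOX2+ cells divided by cell count, reported as percent change versus 0.2% DMSO.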
# [10] = tested on: Brachyury (BRA) Protein Expression, Deisenroth Lab, TBXT (gene 6862); test: CCTE_Deisenroth_DEVTOX-GLR_Pluri_BRA: CCTE's DevTox GLR-Pluri Assay Evaluation of Brachyury (BRA) Protein Expression, Deisenroth Lab (AID 2284429; active = hit-call score of the fitted dose curve at least 0.9, where 1 is the maximum)
# How it was run: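 Human pluripotent RUES2-GLR cells, seeded 24 h, were differentiated 48 h in defined media with two chemical doses at 24-h intervals (10-point, 1 nM - 200 uM). Readout: percent BRA+ cells by fluorescent reporter imaging, minus 0.2% DMSO control.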
# [11] = CCTE_Deisenroth_DEVTOX-GLR_Pluri_CellCount: Viability Assessment in CCTE's DevTox GLR-Pluri Assay Evaluation of Total Cell Counts, Deisenroth Lab (AID 2284430)
# How it was run: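 RUES2-GLR human pluripotent cells, seeded 24 h, then differentiated 48 h with two chemical exposures 24 h apart; 10-point series 1 nM - 200 uM. Fixed, nuclear-stained, imaged (5 fields/well); nuclei count as % change vs 0.2% DMSO.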
# [12] = UKN5_HCS_SBAD2_cell_viability: Viability Assessment in the University of Konstanz (UKN) Leist Lab Neurite Outgrowth Assay in human iPSC-derived immature Dorsal Root Ganglia Neurons (UKN5) (AID 2284056)
# How it was run: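 iPSC-derived immature peripheral neurons (SBAD2) seeded on Matrigel with CHIR99021, SU5402 and DAPT, dosed 1 h later for 24 h. Viability from Hoechst H-33342 and calcein-AM live staining, high-content imaging; bidirectional fit versus DMSO.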
# [13] = UKN5_HCS_SBAD2_neurite_outgrowth: University of Konstanz (UKN) Leist Lab Neurite Outgrowth Assay in human iPSC-derived immature Dorsal Root Ganglia Neurons (UKN5) (AID 2284070); conditions: actives raise or lower the signal
# How it was run: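 SBAD2 iPSC-derived immature peripheral neurons on Matrigel, 100.000 cells/cm2, medium with CHIR99021 (1.5 uM), SU5402 (5 uM), DAPT (5 uM); compound added 1 h post-seeding for 24 h. Calcein-AM neurite area by high-content imaging; Hoechst H-33342 viability; bidirectional fit vs DMSO.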
# [14] = UKN2_HCS_IMR90_neural_migration: University of Konstanz (UKN) Leist Lab Neural Crest Cell Migration Assay in human induced IMR90 Pluripotent Stem Cells (UKN2) (AID 2284204); conditions: actives raise or lower the signal
# How it was run: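 iPSC-derived IMR90 neural crest cells on PLO/laminin/fibronectin were seeded around silicone stoppers; after stopper removal, migration in N2-S medium with EGF and FGF ran 24 h before 24 h chemical exposure. Calcein-AM/Hoechst high-content imaging; bidirectional fit versus DMSO.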
# [15] = UKN4_HCS_LUHMES_neurite_outgrowth: University of Konstanz (UKN) Leist Lab Neurite Outgrowth Assay in human LUHMES cells (UKN4) (AID 2284206); conditions: actives raise or lower the signal
# How it was run: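 Human LUHMES neuronal precursors, differentiated 2 days then replated without cAMP and GDNF, exposed to compounds for 24 h. Neurite area imaged by high-content microscopy after calcein-AM live staining; Hoechst H-33342 for viability; bidirectional fit versus DMSO.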
# [16] = UKN4_HCS_LUHMES_cell_viability: Viability Assessment in the University of Konstanz (UKN) Leist Lab Neurite Outgrowth Assay in human LUHMES cells (UKN4) (AID 2284232)
# How it was run: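 LUHMES precursors differentiated 2 days, replated at 30000 cells/well without cAMP/GDNF, then compound-treated 24 h. Viability from Hoechst H-33342 and calcein-AM live staining (30 min) by high-content fluorescence imaging; bidirectional fit versus DMSO.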
# [17] = UKN2_HCS_IMR90_cell_viability: Viability Assessment in the University of Konstanz (UKN) Leist Lab Neural Crest Cell Migration Assay in human induced IMR90 Pluripotent Stem Cells (UKN2) (AID 2284233);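 also: viability of neural crest cells differentiated from IMR90 iPSC measured by calcein-AM fluorescence imaging; cells exposed to compound for 24 h after a 24 h migration phase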
# How it was run: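 iPSC-derived (IMR90) neural crest cells seeded around silicone stoppers on PLO/laminin/fibronectin; after 24 h migration in N2-S with EGF/FGF, chemical added for 24 h. Calcein-AM/Hoechst stained 30 min, high-content imaged; bidirectional fit versus DMSO.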
SMILES,outcome [1],AC50 [2],AC50 [3],AC50 [4],AC50 [5],AC50 [6],AC50 [7],outcome [8],AC50 [9],AC50 [10],outcome [11],AC50 [12],outcome [13],outcome [14],outcome [15],outcome [16],AC50 [17]
Nc1cccc2c1C(=O)N(C1CCC(=O)NC1=O)C2=O (configuration not stated),inactive,0.272 µM (active),0.067 µM (active),155 µM (active),0.0587 µM (active),29.5 µM (active),0.281 µM (active),inactive,1.04 µM (active),25.1 µM (active),inactive,–,–,–,–,–,–
O.O=S(=O)([O-])[O-].[Mn+2],–,–,–,–,–,–,–,–,–,–,–,18.8 µM (active),inactive,inactive,inactive,inactive,50 µM (active)
